According to PubChem BioAssay (NCI):
About 83,000 compounds went through this panel and 20% of them were active in at least one assay; those are over-represented in the sample as a whole.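 Percent growth is the endpoint: 0 to 100 indicates growth inhibition (40 means 60% inhibition), 0 means no net growth, and negative values indicate cell death.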 Values without a mark were called inactive. Activity calls are given as the source filed them. Rule for the calls: active = growth percent below 10; inactive = the rest.

Experiments:
Experiment in all cases: NCI-60 one-dose screen, 48 h (100 = growth as untreated, 0 = no growth, -100 = all killed)
Details in all cases: 10 µM unless noted
[1] = system: DU-145 prostate
[2] = system: K-562 leukemia
[3] = system: MALME-3M melanoma
[4] = system: MDA-MB-231 breast
[5] = system: RXF 393 renal
[6] = system: SF-268 CNS
[7] = system: SF-295 CNS
[8] = system: SF-539 CNS
[9] = system: UACC-257 melanoma
[10] = system: M14 melanoma
[11] = system: HCT-15 colon
[12] = system: HT29 colon
[13] = system: SNB-75 CNS
[14] = system: SNB-19 CNS
[15] = system: U251 CNS
[16] = system: PC-3 prostate
[17] = system: SK-MEL-5 melanoma
[18] = system: UACC-62 melanoma
[19] = system: LOX IMVI melanoma
[20] = system: SK-MEL-28 melanoma

CCOC(=O)C/C(C)=N\NC(=O)c1ccncc1
growth [1]: 107% | growth [2]: 93.2% | growth [3]: 83.8% | growth [4]: 102% | growth [5]: 72.3% | growth [6]: 101% | growth [7]: 92.9% | growth [8]: 97.7% | growth [9]: 107% | growth [10]: 106% | growth [11]: 108% | growth [12]: 100% | growth [13]: 107% | growth [14]: 87.7% | growth [15]: 107% | growth [16]: 96.5% | growth [17]: 104% | growth [18]: 88.1% | growth [19]: 105% | growth [20]: 116%

CCCCCCCCCCCC(c1ccccc1)[N+](C)(C)C (stereo not given)
growth [1]: 39.8% | growth [2]: 19% | growth [3]: 5.27% (active) | growth [4]: 21.1% | growth [5]: -61% (active) | growth [6]: 13.2% | growth [7]: 55.1% | growth [8]: 15.8% | growth [9]: 20% | growth [10]: 11.2% | growth [11]: 93.4% | growth [12]: 3.96% (active) | growth [13]: -15.3% (active) | growth [14]: 25.2% | growth [15]: 18.3% | growth [16]: -18.8% (active) | growth [17]: -80.1% (active) | growth [18]: 6.22% (active) | growth [19]: -36.8% (active) | growth [20]: 31.6%

O=c1oc2ccccc2c(Cl)c1Cl
growth [1]: 107% | growth [2]: 37.2% | growth [3]: 58.5% | growth [4]: 62.6% | growth [5]: 66.6% | growth [6]: 86.5% | growth [7]: 106% | growth [8]: 81.3% | growth [9]: 40% | growth [10]: 17.1% | growth [11]: 38.9% | growth [12]: 105% | growth [13]: 82.4% | growth [14]: 91.7% | growth [15]: 49.1% | growth [16]: 101% | growth [17]: 46.1% | growth [18]: 74.7% | growth [19]: 10.5% | growth [20]: 72.4%

O=C1OC(c2nc3ccccc3s2)=C/C1=C\c1ccc(O)cc1
growth [1]: 111% | growth [2]: 102% | growth [3]: 100% | growth [4]: 87.2% | growth [5]: 119% | growth [6]: 100% | growth [7]: 101% | growth [8]: 93% | growth [9]: 114% | growth [10]: 105% | growth [11]: 111% | growth [12]: 99.5% | growth [13]: 92.7% | growth [14]: 97.2% | growth [15]: 107% | growth [16]: 88.8% | growth [17]: 104% | growth [18]: 89.1% | growth [19]: 94.3% | growth [20]: 107%

CN(Cc1cnc2nc(N)nc(N)c2n1)c1ccc(C(=O)N[C@@H](CCc2nn[nH]n2)c2nn[nH]n2)cc1
growth [1]: 32.8% | growth [2]: 18.1% | growth [3]: 68.9% | growth [4]: 111% | growth [5]: 71.1% | growth [6]: 39% | growth [7]: 40.8% | growth [8]: 46.6% | growth [9]: 55.8% | growth [10]: 29.8% | growth [11]: 25.2% | growth [12]: 27% | growth [13]: 76.6% | growth [14]: 53.4% | growth [15]: 50.6% | growth [16]: 32.6% | growth [17]: 41.2% | growth [18]: 21.5% | growth [19]: 16.1% | growth [20]: 103%

Cc1ccccc1NC(=O)N/C(N)=N/c1nc(C)c(C)s1
growth [1]: 11.2% | growth [2]: 9.17% (active) | growth [3]: 57.1% | growth [4]: 50.9% | growth [5]: 0.637% (active) | growth [6]: 59.5% | growth [7]: 8.66% (active) | growth [8]: -26% (active) | growth [9]: 67.8% | growth [10]: 24% | growth [11]: 26.4% | growth [12]: 16.6% | growth [13]: -33.2% (active) | growth [14]: 39.9% | growth [15]: 21.3% | growth [16]: 30.6% | growth [17]: 40.5% | growth [18]: 42.7% | growth [19]: 37.8% | growth [20]: 60.7%

N=C1C(c2nc(-c3ccc(Br)cc3)cs2)=C(O)CN1Cc1cccnc1
growth [1]: 11.9% | growth [2]: 49.8% | growth [3]: 34.1% | growth [4]: 78.7% | growth [5]: 67.1% | growth [6]: 38% | growth [7]: 37.2% | growth [8]: 60.5% | growth [9]: 81% | growth [10]: 69.3% | growth [11]: 87.5% | growth [12]: 65.4% | growth [13]: 15.5% | growth [14]: 75.9% | growth [15]: 56.7% | growth [16]: -6.43% (active) | growth [17]: 79.6% | growth [18]: 78.2% | growth [19]: 85.3% | growth [20]: 48.5%

CC(C)(C)CC(C)(C)Nc1c(-c2ccncc2)nc2cnccn12
growth [1]: 106% | growth [2]: 98.4% | growth [3]: 110% | growth [4]: 95% | growth [5]: 93.8% | growth [6]: 98.6% | growth [7]: 101% | growth [8]: 93.8% | growth [9]: 103% | growth [10]: 100% | growth [11]: 97.9% | growth [12]: 93% | growth [13]: 80.4% | growth [14]: 97.3% | growth [15]: 99.2% | growth [16]: 97.7% | growth [17]: 99.4% | growth [18]: 92.9% | growth [19]: 98.8% | growth [20]: 112%

COc1cccc(/C=C/C(=O)c2c(C)nc3ccccc3c2/C=C/c2ccc(C)cc2)c1OC
growth [1]: 52.3% | growth [2]: 17.3% | growth [3]: 79.1% | growth [4]: 63.8% | growth [5]: 53.8% | growth [6]: 70.3% | growth [7]: 65.7% | growth [8]: 72.8% | growth [9]: 67.5% | growth [10]: 73.7% | growth [11]: 19% | growth [12]: 29.7% | growth [13]: 42.4% | growth [14]: 70.2% | growth [15]: 55.3% | growth [16]: 43.4% | growth [17]: 66% | growth [18]: 43.6% | growth [19]: 39% | growth [20]: 40.9%

COCCc1ccc(OCC(O)CNC(C)C)cc1 (stereo not given)
growth [1]: 109% | growth [2]: 101% | growth [3]: 97.5% | growth [4]: 101% | growth [5]: 128% | growth [6]: 104% | growth [7]: 101% | growth [8]: 106% | growth [9]: 96.3% | growth [10]: 92.4% | growth [11]: 102% | growth [12]: 98.9% | growth [13]: 90.4% | growth [14]: 105% | growth [15]: 98.2% | growth [16]: 96.6% | growth [17]: 108% | growth [18]: 113% | growth [19]: 96.6% | growth [20]: 98.9%

CCOC(CN=Cc1cc(C)c2[nH]c3ccccc3c2c1C)OCC
growth [1]: 101% | growth [2]: 95.1% | growth [3]: 124% | growth [4]: 108% | growth [5]: 102% | growth [6]: 92.5% | growth [7]: 92.4% | growth [8]: 100% | growth [9]: 90.3% | growth [10]: 94.4% | growth [11]: 97.8% | growth [12]: 108% | growth [13]: 88.9% | growth [14]: 91.9% | growth [15]: 89.5% | growth [16]: 101% | growth [17]: 105% | growth [18]: 71.3% | growth [19]: 96.3% | growth [20]: 103%

CCOC(=O)/C=C/c1cc2cc(-c3csc4ccccc34)ccc2[nH]1
growth [1]: 89.5% | growth [2]: 25.4% | growth [3]: 76.9% | growth [4]: 56.9% | growth [5]: 83.4% | growth [6]: 74.8% | growth [7]: 64.6% | growth [8]: 77.6% | growth [9]: 69.5% | growth [10]: 68.1% | growth [11]: 56.8% | growth [12]: 21.9% | growth [13]: 97.5% | growth [14]: 101% | growth [15]: 78.2% | growth [16]: 62% | growth [17]: 87.6% | growth [18]: 67.5% | growth [19]: 64.7% | growth [20]: 104%

O=C1CC(N2C(=O)/C(=C/C(Cl)=C\c3ccc([N+](=O)[O-])cc3)SC2=S)C(=O)N1c1ccc(O)cc1 (stereo not given)
growth [1]: 0.996% (active) | growth [2]: 6.6% (active) | growth [3]: -39% (active) | growth [4]: -10.3% (active) | growth [5]: -70.5% (active) | growth [6]: 5.72% (active) | growth [7]: -37.2% (active) | growth [8]: -28.8% (active) | growth [9]: -5.88% (active) | growth [10]: -7.42% (active) | growth [11]: -38.2% (active) | growth [12]: -16.7% (active) | growth [13]: 14.9% | growth [14]: -9.69% (active) | growth [15]: -39.5% (active) | growth [16]: 5.02% (active) | growth [17]: -39.1% (active) | growth [18]: -63.2% (active) | growth [19]: -83.7% (active) | growth [20]: -34% (active)

COc1ccc(C2=Nc3c(N)ncnc3NC(c3ccc4c(c3)OCO4)C2)cc1 (stereo not given)
growth [1]: 97.1% | growth [2]: 113% | growth [3]: 105% | growth [4]: 73.9% | growth [5]: 66% | growth [6]: 89.6% | growth [7]: 118% | growth [8]: 90.3% | growth [9]: 116% | growth [10]: 73.8% | growth [11]: 94.8% | growth [12]: 93.2% | growth [13]: 66.2% | growth [14]: 85% | growth [15]: 94.3% | growth [16]: 77.2% | growth [17]: 88.2% | growth [18]: 80.6% | growth [19]: 94% | growth [20]: 101%

CCCCCCCCCCCCCCCCCCOc1ccccc1CC(=O)OCCC[N+](C)(C)C
growth [1]: 60.5% | growth [2]: 37.4% | growth [3]: 52.7% | growth [4]: 45.9% | growth [5]: -18.2% (active) | growth [6]: 53.2% | growth [7]: 75.4% | growth [8]: 52.1% | growth [9]: 84.7% | growth [10]: 46.3% | growth [11]: 78.7% | growth [12]: 40% | growth [13]: 40.6% | growth [14]: 34.2% | growth [15]: 24.2% | growth [16]: 36.8% | growth [17]: 43.2% | growth [18]: 54.2% | growth [19]: 36.4% | growth [20]: 66.8%
